# Data as given in PubChem BioAssay (Tox21).
# Results filed as inconclusive are left out. Entries that show only a call come without a potency. Values without a mark were called inactive. Active and inactive are the calls of the source. Calls come from the whole dose curve; as a rule, active = well fitted curve in the direction sought with a large enough effect in the repeat runs; inconclusive = weak or mixed curves; inactive = no such curve, though single readings can be large; an effect the other way counts as inactive or inconclusive.
# Legend:
# [1] = qHTS RealTime-Glo MT Cell Viability Assay in HepG2 cells - 8 hour (AID 1224873); note: nearly all actives have a fitted effect of over 55% in size
# How it was run: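 Real-time viability: cells seeded at 600 per well together with NanoLuc and cell-permeant prosubstrate, compounds added after 5 h incubation. Luminescence tracked at 0, 8, 16, 24, 32 and 40 h of exposure.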
# [2] = A CellTox Green Cytotoxicity Assay to monitor cytotoxicity in HEK293 cells - 24 hour (AID 1224875); note: nearly all actives have a fitted effect of over 45% in size; note: potency is the fitted concentration of half-maximal effect; for activity change: series mostly up to about 77 µM
# How it was run: (§1)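 HEK293 cells, 600/well, were preincubated 5 hours and then exposed to compounds at 37 C for up to 40 hours. A cell-impermeant cyanine dye staining dead-cell DNA was read by fluorescence at 0, 8, 16, 24, 32 and 40 h time points.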
# [3] = A CellTox Green Cytotoxicity Assay to monitor cytotoxicity in HepG2 cells - 16 hour (AID 1224876); note: nearly all actives have a fitted effect of over 45% in size; note: potency is the fitted concentration of half-maximal effect
# How it was run: (§2)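 HepG2 cells, 600/well, preincubated 5 h with CellTox Green dye, then exposed to Tox21 compounds in DMSO at 37 C for up to 40 h. Dead-cell DNA fluorescence read at the indicated time point.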
# [4] = qHTS RealTime-Glo MT Cell Viability Assay in HepG2 cells - 32 hour (AID 1224877); note: nearly all actives have a fitted effect of over 55% in size
# How it was run: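 Tox21 10K library screened in qHTS format on HepG2 cells carrying RealTime-Glo reagents. Compounds were added after a 5 h preincubation, and the luminescent signal from continuous culture was measured repeatedly during 40 h treatment.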
# [5] = A CellTox Green Cytotoxicity Assay to monitor cytotoxicity in HepG2 cells - 24 hour (AID 1224878); note: nearly all actives have a fitted effect of over 45% in size; note: potency is the fitted concentration of half-maximal effect
# How it was run: as §2
# [6] = A CellTox Green Cytotoxicity Assay to monitor cytotoxicity in HepG2 cells - 40 hour (AID 1224879); note: nearly all actives have a fitted effect of over 40% in size; note: potency is the fitted concentration of half-maximal effect
# How it was run: as §2
# [7] = qHTS RealTime-Glo MT Cell Viability Assay in HEK293 cells - 0 hour (AID 1224880); note: top concentration of the series differs between compounds; nearly all actives have a fitted effect of over 45% in size
# How it was run: (§3)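 600 cells/well were plated with the nonlytic NanoLuc/prosubstrate reagent, pre-incubated 5 h, then given 23 nL of compound in DMSO. Incubation at 37 C for 40 h, with luminescence from viable-cell-reduced substrate read repeatedly from 0 h.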
# [8] = qHTS RealTime-Glo MT Cell Viability Assay in HEK293 cells - 16 hour (AID 1224872); note: potency is the fitted concentration of half-maximal effect; nearly all actives have a fitted effect of over 50% in size
# How it was run: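 Luminescence generated by NanoLuc from substrate produced by living HEK293 cells served as the viability signal. Each value reflects the reading at its stated time point during continuous 40 h compound exposure at 37 C.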
# [9] = A CellTox Green Cytotoxicity Assay to monitor cytotoxicity in HEK293 cells - 32 hour (AID 1224881); note: nearly all actives have a fitted effect of over 40% in size; note: potency is the fitted concentration of half-maximal effect
# How it was run: as §1
# [10] = qHTS RealTime-Glo MT Cell Viability Assay in HEK293 cells - 40 hour (AID 1224874); conditions: RealTime-Glo luminescence; max response: hits give low values; note: potency is the fitted concentration of half-maximal effect; nearly all actives have a fitted effect of over 50% in size
# How it was run: as §3
compound,measurement,setting,value
C[Si](Cl)(c1ccccc1)c1ccccc1,Potency,[1],inactive
same,Potency,[2],inactive
same,Potency,[3],inactive
same,Potency,[4],inactive
same,Potency,[5],inactive
same,Potency,[6],inactive
same,Potency,[7],inactive
O=C1CCc2ccc(OCCCCN3CCN(c4cccc(Cl)c4Cl)CC3)cc2N1,Potency,[8],10.7 µM (active)
same,Potency,[2],inactive
same,Potency,[3],inactive
same,Potency,[6],26.8 µM (active)
same,Potency,[7],inactive
same,Potency,[9],inactive
CC(C)Cn1cnc2c(N)nc3ccccc3c21,"viability change, negative = cytotoxic",[1],-0.187% [at 15.8 µM]
same,activity change,[2],"3.75% [at 15.8 µM, hits give high values]"
same,cytotoxicity increase,[3],-13.4% [at 15.8 µM]
same,"activity change, negative = cytotoxic",[4],-0.3% [at 15.8 µM]
same,cytotoxicity,[5],-13.9% [at 15.8 µM]
same,cytotoxicity increase,[6],-14.5% [at 15.8 µM]
same,"activity change, negative = cytotoxicity",[7],-0.941% [at 15.8 µM]
same,cytotoxicity increase,[9],3.99% [at 15.8 µM]
C=CC(=O)OCCOC(=O)C=C,Potency,[1],inactive
same,Potency,[10],49 µM (active)
same,Potency,[2],inactive
same,Potency,[3],inactive
same,Potency,[4],inactive
same,Potency,[5],inactive
same,Potency,[6],inactive
same,Potency,[7],inactive
CC(C)(C)c1csc(-c2cc3cc(OCc4ccccc4CC(=O)O)ccc3o2)n1,Potency,[2],54.9 µM (active)
same,Potency,[3],54.9 µM (active)
same,Potency,[4],inactive
same,Potency,[5],54.9 µM (active)
same,Potency,[6],54.9 µM (active)
same,Potency,[7],inactive
same,Potency,[9],54.9 µM (active)
CC(C)=CCC1=C(O)c2ccccc2C(=O)C1=O,Potency,[1],inactive
same,Potency,[2],inactive
same,Potency,[3],inactive
same,Potency,[4],inactive
same,Potency,[5],inactive
same,Potency,[6],inactive
same,Potency,[7],inactive
same,Potency,[9],inactive
CN(C)[C@@H](CCOc1cccc2ccccc12)c1ccccc1,Potency,[7],inactive
OC12N=C(c3ccccc3)SC1Cc1cc(Cl)ccc12 (stereo not drawn),Potency,[1],inactive
same,Potency,[2],inactive
same,Potency,[3],inactive
same,Potency,[4],inactive
same,Potency,[7],inactive
same,Potency,[9],inactive
CCO[C@@H]1O[C@H](C(COCc2ccccc2)OCc2ccccc2)[C@H](OCc2ccccc2)[C@H]1O (stereo partly drawn),Potency,[2],inactive
same,Potency,[3],inactive
same,Potency,[4],inactive
same,Potency,[5],inactive
same,Potency,[7],inactive
same,Potency,[9],inactive
C/C=C/C=C/COC(=O)C(C)C,Potency,[1],inactive
same,Potency,[2],inactive
same,Potency,[3],inactive
same,Potency,[6],43.6 µM (active)
same,Potency,[7],inactive
COC(=O)C1=C(C)NC(C)=C(C(=O)OCCN2CCN(C(c3ccccc3)c3ccccc3)CC2)C1c1cccc([N+](=O)[O-])c1 (stereo not drawn),Potency,[2],inactive
same,Potency,[3],inactive
same,Potency,[5],inactive
same,Potency,[6],inactive
same,Potency,[7],inactive
same,Potency,[9],inactive
